The test system of assay [1] is Klebsiella pneumoniae. As to conditions: Concentration 32 ug.mL-1, ASSAY_TEST Inhibition of Bacterial Growth, detection method Absorption (OD600), MEDIA CAMHB, plate type 384well, NBS, CORNING #3640, time 18 hr.
Assay [2] deals with Candida albicans. As to conditions: 32 ug/mL.
Assay [3] has as its system Cryptococcus neoformans. As to conditions: Concentration 32 ug.mL-1, ASSAY_TEST Inhibition of Fungal Growth, detection method Resazurin, Absorption (OD600-OD570), plate type 384well, NBS, CORNING #3640.

Results on 37 compounds are retold here after ChEMBL document CHEMBL4513135, “CO-ADD screening of IQOG CSIS (Spain) compounds”.

Where “and” joins values, the source holds several entries; their conditions need not be identical. Equal values may be shown once. Measured potencies and affinities stand elsewhere.

As a reminder, the Inhibition is the change of the read-out against control, counted positive when it falls. In the case of `N#CC1=C(N)Oc2c(ccc3ccccc23)C1c1ccc(Cl)c(Cl)c1` (stereo unspecified), the Inhibition in assay [1] is -23.32%; in assay [2], 1.53%; in assay [3], -2.77%.
Taken in the same sequence, the figures for `O=C1SC(SCc2ccccc2)=NC1=Cc1cccc(OCc2ccccc2)c1` were -15.18%, 0.84% and -8.61%.
Taken in the same sequence, the figures for `CCOC(=O)c1cc(C#N)c(N)nc1C` were 5.86%, 2.73% and -17.38%.
Taken in the same sequence, the figures for `N#Cc1cc(C#N)c(NCCO)nc1N` were 12.5%, 1.22% and -17.78%.
`Nc1c2c(nc3c1C(c1ccc(Cl)c(Cl)c1)c1ccc4ccccc4c1O3)CCCC2` (stereo unspecified): the Inhibition is -10.24% in assay [1], 4.63% in assay [2] and -2.87% in assay [3].
Taken in the same sequence, the figures for `CCOC(=O)c1cc2cc(OC(=O)Oc3ccc([N+](=O)[O-])cc3)ccc2[nH]1` were 0.96%, 0.86% and -63.93%.
On to `Cc1ccc(CNNC(=O)c2cc3ccccc3n2C)cc1`, for which the figures for the Inhibition in assay [1], in assay [2] and in assay [3] were -14.45%, 1.69% and -0.2%, respectively.
Taken in the same sequence, the figures for `Cn1ccnc1C1C2=C(CC(C)(C)CC2=O)Oc2nc3c(c(N)c21)CCCC3` (stereo unspecified) were 9.51%, 1.3% and -60.42%.
On to `N#CC1(Br)C(=NBr)Oc2c(ccc3ccccc23)C1c1ccc([N+](=O)[O-])cc1` (stereo unspecified), for which the Inhibition was 12.27% in assay [1], 25.9% in assay [2] and -87.41% in assay [3].
Taken in the same sequence, the figures for `Cc1cnc2ccc(Br)cn12` were -1.82%, 1.23% and -0.9%.
Take `CCOC(=O)C1=C(C)OC(N)=C(C#N)C1c1ccc(F)cc1` (stereo unspecified): the Inhibition is 13.44% in assay [1], 1.48% in assay [2] and -57.32% in assay [3].
Taken in the same sequence, the figures for `Cl.Cl.Cn1c(CNc2ccccc2)cc2cc(OCCCC3CCN(Cc4ccccc4)CC3)ccc21` were 5.5%, 1.7% and -74.16%.
As for `Cc1ccc(C2c3ccc4ccccc4c3Oc3nc4c(c(N)c32)CCCC4)cc1` (stereo unspecified), the Inhibition in assay [1] was -8.56%; in assay [2] it was 2.81%; in assay [3], 5.66%.
On to `NC(=O)N/N=C/c1c[nH]c2ccccc12`, for which the values for the Inhibition in assay [1], in assay [2] and in assay [3] were 23.24%, 0.31% and -3.05%, respectively.
Taken in the same sequence, the figures for `C#CCN(C)c1ncc(C#N)c(N)n1` were 9.44%, 5.2% and -42.08%.
Taken in the same sequence, the figures for `COc1cccc(C2C(C#N)=C(N)Oc3c2ccc2ccccc32)c1` (stereo unspecified) were 8.5%, 3.73% and -38.21%.
Taken in the same sequence, the figures for `COc1ccccc1C1C(C#N)=C(N)Oc2ccc3ccccc3c21` (stereo unspecified) were 9.04%, 2.24% and -18.76%.
For `COc1ccc(CNNC(=O)c2cc3ccccc3[nH]2)cc1O`, the Inhibition in assay [1] came to 4.75%; in assay [2], 0.7%; in assay [3] it was 0.55%.
For the compound `C=C=CCN(C)Cc1cc2ccccc2n1C.O=C(O)C(=O)O`, the Inhibition in assay [1] was 9.39%; in assay [2] it was 1.88%; in assay [3], -29.39%.
For `N#Cc1cc(C#N)c(NCc2ccccc2)nc1N`, the Inhibition in assay [1] is -14.3%; in assay [2] it was 1.7%; in assay [3] it was 5.02%.
Consider `CC(=O)NC=C1C(=O)OC(C)(C)OC1=O`, for which the results for the Inhibition in assay [1], in assay [2] and in assay [3] were 18.67%, 0.54% and -4.92%, respectively.
Taken in the same sequence, the figures for `Cl.ClCCCC1CCNCC1` were 10.49%, 0.27% and -2.91%.
Taken in the same sequence, the figures for `COc1ccc2cc(C3C(C(C)=O)=C(C)Oc4nc5c(c(N)c43)CCC5)c(Cl)nc2c1` (stereo unspecified) were 0.03%, 12.4% and -0.43%.
Taken in the same sequence, the figures for `Cl.Nc1c2c(nc3c1C(c1ccccc1)c1ccc4ccccc4c1O3)CCCC2` (stereo unspecified) were 22.34%, 1.77% and -1.1%.
Regarding `N#CC1=C(Cl)Oc2c(ccc3ccccc23)C1c1ccccc1` (stereo unspecified), the Inhibition in assay [1] was 10.59%; in assay [2], 4.15%; in assay [3], -59.47%.
For `N#Cc1c(Cl)nc(Sc2ccccc2)c(C#N)c1-c1ccccc1`, the Inhibition was -3.62% in assay [1], 2.71% in assay [2] and -38.87% in assay [3].
Taken in the same sequence, the figures for `O=C(N/N=C/c1ccc([N+](=O)[O-])cc1)c1cc2ccccc2[nH]1` were 7.41%, 0.87% and -3.37%.
Taken in the same sequence, the figures for `COc1ccc(C=C2N=C(SC)N(C)C2=O)cc1` were -13.67%, 0.01% and -7.91%.
Taken in the same sequence, the figures for `c1ccc(COc2ccc3[nH]ccc3c2)cc1` were 11.46%, -1.1% and -1.93%.
Turning to `COc1ccc(C=C2N=C(c3ccccc3)OC2=O)cc1`, the figures for the Inhibition in assay [1], in assay [2] and in assay [3] were 13.35%, 0.77% and -7.5%, respectively.
Taken in the same sequence, the figures for `C#CCNc1cccc(F)n1` were 9.96%, -0.33% and -45.04%.
As for `N#CC1(Br)C(=N)Oc2ccc3ccccc3c2C1c1ccccc1` (stereo unspecified), the Inhibition was 8.56% and 13.61% in assay [1] (32 ug/mL); 5.08% and 2.03% in assay [2]; -52.48% and -41.25% in assay [3] (32 ug/mL).
As to `Cc1ccc(C2C(C#N)=C(N)Oc3c2ccc2ccccc32)cc1` (stereo unspecified), the Inhibition in assay [1] is 1.87%; in assay [2], -0.54%; in assay [3] it was -6.98%.
Taken in the same sequence, the figures for `NNC(=O)Cc1c[nH]c2ccccc12` were 17.86%, 3.51% and -6.14%.
Taken in the same sequence, the figures for `Cc1ccc(C=C2N=C(c3ccccc3)OC2=O)cc1` were 9.43%, -0.14% and -5.42%.
Taken in the same sequence, the figures for `CCOC(=O)c1cn(C)c2ccccc12` were 12.15%, 7.9% and -4.62%.
In the case of `CCOc1nc2nc(CCc3ccccc3)ccc2c(-c2ccccc2)c1C#N`, the Inhibition in assay [1] was 1.47%; in assay [2], 7.93%; in assay [3], -42.89%.
